Bioassay records: PubChem BioAssay, several laboratories
RecA intein inh: Mtb RecA intein splicing inhibitors, primary screen, biochemical, fluorescence, HTS; Protein RecA (Mycobacterium tuberculosis (strain ATCC 25618 / H37Rv)), P9WHJ3; cell-free RecA intein splicing; inhibition, % (no concentration beside the values); actives 0.75% (n = 290,000); AID 2221, 2009; in the data active means inhibition above about 30%;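 further: 0% = vehicle wells and 100% = reference inhibitor control wells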
UGM FP inh: M. tuberculosis UGM enzyme inhibitors, primary screen, biochemical, fluorescence polarization, single point. purified UGM, fluorescence polarization probe displacement. inhibition, % at 10 µM. actives 0.06% (n = 320,000); in the data active means inhibition above about 10%, passing the limit was not always enough
Target sequence (P9WIQ1 whole entry, looked up): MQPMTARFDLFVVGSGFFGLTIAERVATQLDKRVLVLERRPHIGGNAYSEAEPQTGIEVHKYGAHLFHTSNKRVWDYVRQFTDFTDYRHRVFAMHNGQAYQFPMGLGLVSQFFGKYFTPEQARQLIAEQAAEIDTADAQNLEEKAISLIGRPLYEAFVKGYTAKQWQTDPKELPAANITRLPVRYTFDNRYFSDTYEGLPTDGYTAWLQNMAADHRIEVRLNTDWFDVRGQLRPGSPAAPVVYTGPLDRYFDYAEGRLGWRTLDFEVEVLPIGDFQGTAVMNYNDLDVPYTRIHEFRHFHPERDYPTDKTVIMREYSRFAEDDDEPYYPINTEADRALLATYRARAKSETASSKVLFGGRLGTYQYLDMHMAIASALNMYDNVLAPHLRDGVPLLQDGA
Rv3671c protease: Rv3671c serine protease inhibitors, primary screen, biochemical, fluorescence polarization, M. tuberculosis H37Rv; P9WHR9; inhibition, % at 5.96 µM; actives 0.048% (n = 320,000); in the data active means inhibition above about 38%;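 further: extracellular domain of Rv3671c used as enzyme; 0% = enzyme with DMSO and 100% = no enzyme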
GDH-TPI inh: GDH-TPI coupling enzyme inhibitors, primary screen, artefact control for M. tuberculosis FBA inhibitor project, biochemical, absorbance, full deck | GDH-TPI coupled enzyme counterscreen, NADH absorbance | inhibition, % at 4.8 µM | actives 1.2% (n = 360,000); in the data active means inhibition above about 30%;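 further: 0% = DMSO wells and 100% = wells lacking the enzyme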
Mtb FBA inh: Mtb FBA enzyme inhibitors, primary screen, biochemical, fluorescence, strain H37Rv; AID 588726, 2011; inhibition, % at 1 µM; purified M. tuberculosis FBA, fluorescence read-out; actives 2.3% (n = 360,000); in the data active means inhibition above about 27%;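 further: 0% = vehicle and 100% = reference inhibitor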
Mtb betalactam: beta-lactam sensitization of Mtb H37Rv, H37Rv. actives 0.27% (n = 330,000). inhibition, % at 25 µM. M. tuberculosis H37Rv growth with meropenem, percent inhibition;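 further: growth measured after seven days incubation then overnight dye step; 0% = bacteria only wells and 100% = bacteria with antibiotic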
GFP chromophore: counter-screen: blocks GFP chromophore formation, dose response, counter-screen, biochemical, fluorescence, homogeneous; shares compounds with RecA intein inh; cell-free GFP chromophore formation; EC50, µM; actives 83% (n = 2,100); AID 434968, 2010
* hit, by the source's call; · = no result given. Rows were chosen to be rich in hits. Some 4% of all compounds tested hit in one or more screens of this group. Unless noted, how the calls were made is not given here.

SMILES	RecA intein inh	UGM FP inh	Rv3671c protease	GDH-TPI inh	Mtb FBA inh	Mtb betalactam	GFP chromophore
CCN1CCN(c2oc(COc3ccc(Cl)cc3)nc2C#N)CC1	17	-1	-3	-3	3	-11	·
CC(=O)N1CCC2(CC1)C(C#N)=C(N)Oc1n[nH]c(CSc3ccc(C)cc3)c12	74*	3	-9	8	3	-7	23*
Cc1[nH]n(-c2ccccc2)c(=O)c1C(c1ccc(O)c([N+](=O)[O-])c1)c1c(C)[nH]n(-c2ccccc2)c1=O	86*	1	-48	1	-21	7	2.3*
OC(COCc1ccc(Cl)cc1)CN1CCN(c2ccccn2)CC1 (stereo not drawn)	5	1	-2	4	-1	0	·
CCOCCCNC(=O)c1cn2c3c(ccc(Cl)c3c1=O)OC(C)C2 (stereo not drawn)	1	·	·	8	26	·	·
Cc1ccc(-c2[nH]nc3c2C(c2ccsc2)C(C#N)=C(N)O3)cc1 (stereo not drawn)	65*	-1	-3	-2	0	-20	1.8*
Cc1cc(C)cc(CC(Cc2nc3ccccc3[nH]2)c2nc3ccccc3[nH]2)c1 (stereo not drawn)	36*	2	-24	11	0	90	>38
COc1ccc(CNC(=O)c2c(C)oc3c2C(=O)c2ccccc2C3=O)cc1	58*	-1	-32	5	3	99	23*
O=C(CNCc1ccccn1)Nc1ccc([N+](=O)[O-])cc1C(=O)Nc1ccccc1F	-2	0	-3	4	0	7	·
COc1ccc(CC(=O)N2CCN(S(=O)(=O)c3cccs3)CC2)cc1OC	-3	1	0	6	-1	1	·
CCOc1ccc(N2C(=O)C(Cl)=C(N3CCOCC3)C2=O)cc1	·	-1	-1	5	-1	75	·
Clc1ccc(-c2nnc(Sc3nc4ccccc4o3)c3ccccc23)cc1	57*	2	-10	0	5	-1	0.62*
Cn1cc(SCC(=O)NC2CCCC2)c2ccccc21	-4	-3	-5	8	1	11	·
CCOC(=O)CSCCOc1ccc(C=C2C(=O)NC(=O)NC2=O)cc1OC	73*	-4	-39	-2	-1	-3	>38
CC(C)(C)c1ccc(/C=C(\c2nc3ccccc3[nH]2)S(=O)(=O)c2ccccc2)cc1	82*	4	-65	3	-4	0	6.6*
CCc1nnc(NC(=O)CN2C(=O)NC3(CC(C)CC(C)(C)C3)C2=O)s1 (stereo not drawn)	-3	-1	-4	1	-1	-1	·
N/C(Cc1cccc2ccccc12)=N\OC(=O)Cc1cccs1	22	0	-8	7	1	7	·
O=C1C(Nc2ccccc2)=C/C(=N/S(=O)(=O)c2cccs2)c2ccccc21	38*	1	-188	14	-4	98	0.28*
CCOC1(OCC)C(c2ccc(Cl)cc2)C(C#N)(C#N)C1(OCC)OCC (stereo not drawn)	56*	0	-7	6	-6	7	>38
CN(C(=O)COC(=O)c1ccc2[nH]c3c(c2c1)CCCC3)C1CCS(=O)(=O)C1 (stereo not drawn)	·	-2	-5	2	-2	9	·
CCOC(=O)c1nnc(-c2ccccc2)nc1Sc1ccccc1Cl	40*	0	4	3	0	95	2*
CC1=NN(c2ccc(Cl)cc2)C(=O)C1C(c1cccc(O)c1)c1c(C)[nH]n(-c2ccc(Cl)cc2)c1=O (stereo not drawn)	88*	0	-18	6	-1	0	2.3*
CCc1c(C)sc(NC(=O)c2cc(-c3ccc(OC)c(OC)c3)on2)c1C#N	·	0	-4	-1	-2	0	·
O=C(NCc1n[nH]c(=S)n1-c1ccc(Br)cc1)c1ccc(S(=O)(=O)N2CCOCC2)cc1	0	4	3	-1	-4	-5	·
CC1=NN(c2ccc(F)cc2)C(=O)C1C(c1cccc(O)c1)c1c(C)[nH]n(-c2ccc(F)cc2)c1=O (stereo not drawn)	97*	1	-112	3	1	2	1.8*
